# In ChEMBL document CHEMBL3988442, “University of Dundee, Small-Polar-MMV Screening Library” (2021):
# Biological target: Shiga toxin 2 (Escherichia coli O157:H7) (UniProt P09385+P09386)
# Assay: E. coli 0.157:H7 Shiga Toxin SOP - stx2 screening assay
# Format: functional
# Set-up: scale not given: direction of the effect not stated beside the values
# Conditions: 30 µM
row,SMILES,Percent Effect
1,Cc1nc(CN2CCCC(N(C)Cc3cscn3)C2)no1 (centres undefined),-14.1%
2,COc1cc(C)nc(N2CCN(C(=O)CN(C)C3CC3)CC2)n1,-33.1%
3,CCCn1nc(C2CCNCC2)n(Cc2ccccc2)c1=O,-6.93%
4,CS(=O)(=O)N1CCN(C(=O)Cn2ccc3c(Cl)cccc32)CC1,-16.5%
